Source: ChEMBL document CHEMBL1961873, “Compounds: GSK PKIS; Assays: Nanosyn kinase panel” (2012)

Assays:
[1] = target: T1, Serine/threonine-protein kinase TBK1 (Homo sapiens) (UniProt Q9UHD2); conditions: at 1 µM;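 note: values are mean inhibition of TBK1, screened as part of the GSK published kinase inhibitor set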
T1 sequence (whole entry): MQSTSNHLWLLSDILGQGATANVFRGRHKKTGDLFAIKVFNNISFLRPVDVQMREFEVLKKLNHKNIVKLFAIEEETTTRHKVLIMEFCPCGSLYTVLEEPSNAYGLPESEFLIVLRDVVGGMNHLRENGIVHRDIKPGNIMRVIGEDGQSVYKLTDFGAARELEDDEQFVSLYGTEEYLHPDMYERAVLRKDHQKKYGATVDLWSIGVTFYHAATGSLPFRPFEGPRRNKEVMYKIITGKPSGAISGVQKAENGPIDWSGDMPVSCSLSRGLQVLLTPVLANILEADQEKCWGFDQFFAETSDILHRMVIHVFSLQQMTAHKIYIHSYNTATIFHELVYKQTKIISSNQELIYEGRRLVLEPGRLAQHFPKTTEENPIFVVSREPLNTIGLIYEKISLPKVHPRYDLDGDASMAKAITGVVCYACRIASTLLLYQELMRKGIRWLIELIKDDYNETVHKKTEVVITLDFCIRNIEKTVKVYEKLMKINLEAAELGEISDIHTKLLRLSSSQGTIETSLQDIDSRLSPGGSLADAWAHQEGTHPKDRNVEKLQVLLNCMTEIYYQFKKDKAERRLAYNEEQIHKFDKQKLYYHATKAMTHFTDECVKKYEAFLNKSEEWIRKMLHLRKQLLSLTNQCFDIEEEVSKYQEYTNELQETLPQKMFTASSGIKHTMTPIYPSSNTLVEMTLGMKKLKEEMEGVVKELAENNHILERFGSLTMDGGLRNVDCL

[2] = target: T2, Testis-specific serine/threonine-protein kinase 1 (Homo sapiens) (UniProt Q9BXA7); conditions: at 0.1 µM
T2 sequence (whole entry): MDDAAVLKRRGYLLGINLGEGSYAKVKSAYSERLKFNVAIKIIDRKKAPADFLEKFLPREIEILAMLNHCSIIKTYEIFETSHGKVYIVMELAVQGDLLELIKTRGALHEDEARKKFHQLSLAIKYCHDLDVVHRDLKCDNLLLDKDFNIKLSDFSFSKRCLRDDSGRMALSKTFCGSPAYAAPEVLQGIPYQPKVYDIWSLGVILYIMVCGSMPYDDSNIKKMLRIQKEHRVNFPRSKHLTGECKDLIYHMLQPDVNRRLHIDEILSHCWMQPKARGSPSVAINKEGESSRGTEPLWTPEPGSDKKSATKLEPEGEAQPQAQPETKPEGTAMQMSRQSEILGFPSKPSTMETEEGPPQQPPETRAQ

[3] = target: T2, Testis-specific serine/threonine-protein kinase 1 (Homo sapiens); conditions: at 1 µM
[4] = target: T3, Testis-specific serine/threonine-protein kinase 2 (Homo sapiens) (UniProt Q96PF2); conditions: at 0.1 µM
T3 sequence (whole entry): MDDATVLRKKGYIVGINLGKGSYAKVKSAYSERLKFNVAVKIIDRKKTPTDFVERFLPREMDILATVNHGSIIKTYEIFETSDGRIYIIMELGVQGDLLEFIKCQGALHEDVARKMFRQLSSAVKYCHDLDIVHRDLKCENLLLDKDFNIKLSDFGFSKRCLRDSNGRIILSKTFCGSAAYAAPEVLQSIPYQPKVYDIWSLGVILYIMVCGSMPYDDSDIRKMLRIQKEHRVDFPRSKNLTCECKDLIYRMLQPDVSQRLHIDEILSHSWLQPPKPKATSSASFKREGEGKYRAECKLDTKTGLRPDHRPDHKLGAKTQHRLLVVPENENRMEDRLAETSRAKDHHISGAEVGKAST

[5] = target: T3, Testis-specific serine/threonine-protein kinase 2 (Homo sapiens); conditions: at 1 µM
[6] = target: Casein kinase I isoform alpha (Homo sapiens) (UniProt P48729); conditions: at 0.1 µM
Chain of Casein kinase I isoform alpha (Homo sapiens) (P48729 2-337 limits assumed): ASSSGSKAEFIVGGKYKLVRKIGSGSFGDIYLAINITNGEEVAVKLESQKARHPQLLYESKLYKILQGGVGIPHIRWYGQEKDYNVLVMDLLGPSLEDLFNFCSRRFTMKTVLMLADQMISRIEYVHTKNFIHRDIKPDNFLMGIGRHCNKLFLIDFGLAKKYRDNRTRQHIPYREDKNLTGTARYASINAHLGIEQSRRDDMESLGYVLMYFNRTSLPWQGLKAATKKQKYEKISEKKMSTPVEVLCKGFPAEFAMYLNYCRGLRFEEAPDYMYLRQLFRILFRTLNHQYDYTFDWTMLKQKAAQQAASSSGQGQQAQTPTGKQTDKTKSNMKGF

[7] = target: Casein kinase I isoform alpha (Homo sapiens) (UniProt P48729); conditions: at 1 µM
[8] = target: Casein kinase I isoform gamma-1 (Homo sapiens) (UniProt Q9HCP0); conditions: at 0.1 µM
Chain of Casein kinase I isoform gamma-1 (Homo sapiens) (Q9HCP0 whole entry, looked up, canonical isoform): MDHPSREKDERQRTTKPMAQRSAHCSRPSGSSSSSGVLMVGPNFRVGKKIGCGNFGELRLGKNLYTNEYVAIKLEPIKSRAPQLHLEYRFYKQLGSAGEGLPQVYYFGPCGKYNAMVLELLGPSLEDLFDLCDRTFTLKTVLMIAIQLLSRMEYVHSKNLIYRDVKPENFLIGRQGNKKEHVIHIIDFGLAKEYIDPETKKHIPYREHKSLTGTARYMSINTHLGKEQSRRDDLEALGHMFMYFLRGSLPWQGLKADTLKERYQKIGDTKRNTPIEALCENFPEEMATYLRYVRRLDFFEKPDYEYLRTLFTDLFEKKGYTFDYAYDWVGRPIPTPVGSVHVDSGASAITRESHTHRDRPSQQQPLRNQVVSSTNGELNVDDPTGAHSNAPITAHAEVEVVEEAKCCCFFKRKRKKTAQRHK

[9] = target: Casein kinase I isoform gamma-1 (Homo sapiens) (UniProt Q9HCP0); conditions: at 1 µM
[10] = target: Casein kinase I isoform gamma-2 (Homo sapiens) (UniProt P78368); conditions: at 0.1 µM
Chain of Casein kinase I isoform gamma-2 (Homo sapiens) (P78368 whole entry, looked up, canonical isoform): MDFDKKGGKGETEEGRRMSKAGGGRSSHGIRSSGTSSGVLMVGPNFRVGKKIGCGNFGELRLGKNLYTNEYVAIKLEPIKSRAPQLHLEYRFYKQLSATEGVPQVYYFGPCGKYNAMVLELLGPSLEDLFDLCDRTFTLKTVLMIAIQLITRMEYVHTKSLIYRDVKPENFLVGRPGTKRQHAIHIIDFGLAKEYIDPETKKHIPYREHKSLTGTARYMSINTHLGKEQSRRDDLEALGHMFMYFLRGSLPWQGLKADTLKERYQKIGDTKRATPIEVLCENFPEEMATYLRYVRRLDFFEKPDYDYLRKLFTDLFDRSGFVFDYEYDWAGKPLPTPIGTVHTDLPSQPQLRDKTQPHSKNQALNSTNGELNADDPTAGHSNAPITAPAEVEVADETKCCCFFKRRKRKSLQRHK

[11] = target: Casein kinase I isoform gamma-2 (Homo sapiens) (UniProt P78368); conditions: at 1 µM
[12] = target: Casein kinase I isoform gamma-3 (Homo sapiens) (UniProt Q9Y6M4); conditions: at 0.1 µM
Chain of Casein kinase I isoform gamma-3 (Homo sapiens) (Q9Y6M4 whole entry, looked up, canonical isoform): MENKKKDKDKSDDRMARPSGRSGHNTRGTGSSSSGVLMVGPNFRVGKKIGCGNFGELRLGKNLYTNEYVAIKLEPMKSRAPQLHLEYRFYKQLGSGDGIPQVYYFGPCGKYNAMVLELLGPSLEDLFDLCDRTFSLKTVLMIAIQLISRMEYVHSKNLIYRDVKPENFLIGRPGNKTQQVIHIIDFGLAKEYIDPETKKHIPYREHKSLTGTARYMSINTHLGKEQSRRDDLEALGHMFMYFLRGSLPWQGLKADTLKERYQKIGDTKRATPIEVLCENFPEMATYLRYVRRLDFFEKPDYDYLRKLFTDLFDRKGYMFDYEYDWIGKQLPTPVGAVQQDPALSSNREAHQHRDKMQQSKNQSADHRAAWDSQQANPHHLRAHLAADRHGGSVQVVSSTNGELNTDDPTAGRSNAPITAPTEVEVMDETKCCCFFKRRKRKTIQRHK

[13] = target: Casein kinase I isoform gamma-3 (Homo sapiens) (UniProt Q9Y6M4); conditions: at 1 µM
[14] = target: Cyclin-dependent kinase 1 (Homo sapiens) (UniProt P06493); conditions: at 0.1 µM
Chain of Cyclin-dependent kinase 1 (Homo sapiens) (P06493 whole entry, looked up): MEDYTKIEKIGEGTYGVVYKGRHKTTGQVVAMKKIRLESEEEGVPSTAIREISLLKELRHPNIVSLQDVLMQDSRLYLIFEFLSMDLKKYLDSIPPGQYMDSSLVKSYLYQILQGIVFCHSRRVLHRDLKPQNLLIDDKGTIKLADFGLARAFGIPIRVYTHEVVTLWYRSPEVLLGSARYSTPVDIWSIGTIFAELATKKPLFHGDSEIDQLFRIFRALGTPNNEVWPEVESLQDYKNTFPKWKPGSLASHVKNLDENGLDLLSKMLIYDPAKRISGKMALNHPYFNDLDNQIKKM

[15] = target: Cyclin-dependent kinase 1 (Homo sapiens) (UniProt P06493); conditions: at 1 µM
[16] = target: Cyclin-dependent kinase 2 (Homo sapiens) (UniProt P24941); conditions: at 0.1 µM
[17] = target: Cyclin-dependent kinase 2 (Homo sapiens) (UniProt P24941); conditions: at 1 µM
[18] = target: Cyclin-dependent kinase 2 (Homo sapiens) (UniProt P24941); conditions: at 0.1 µM; remark: listed apart in the source
[19] = target: Cyclin-dependent kinase 2 (Homo sapiens) (UniProt P24941); conditions: at 1 µM; remark: listed apart in the source
[20] = target: CDK3/Cyclin E (Homo sapiens) (UniProt P24864+Q00526); conditions: at 0.1 µM;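 note: reported percentages are mean inhibition values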
Chain of CDK3/Cyclin E (Homo sapiens) (P24864 whole entry, looked up): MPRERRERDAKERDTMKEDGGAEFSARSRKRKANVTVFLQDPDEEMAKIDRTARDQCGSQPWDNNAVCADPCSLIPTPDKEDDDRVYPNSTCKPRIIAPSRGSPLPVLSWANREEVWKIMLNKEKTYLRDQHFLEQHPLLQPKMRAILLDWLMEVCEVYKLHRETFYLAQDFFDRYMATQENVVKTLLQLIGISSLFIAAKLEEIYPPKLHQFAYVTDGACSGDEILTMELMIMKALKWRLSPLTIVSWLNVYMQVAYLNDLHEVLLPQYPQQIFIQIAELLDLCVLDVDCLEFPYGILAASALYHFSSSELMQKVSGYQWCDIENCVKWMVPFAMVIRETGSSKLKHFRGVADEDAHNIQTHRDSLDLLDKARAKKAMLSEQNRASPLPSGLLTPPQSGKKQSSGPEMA
Chain of CDK3/Cyclin E (Homo sapiens) (Q00526 whole entry, looked up): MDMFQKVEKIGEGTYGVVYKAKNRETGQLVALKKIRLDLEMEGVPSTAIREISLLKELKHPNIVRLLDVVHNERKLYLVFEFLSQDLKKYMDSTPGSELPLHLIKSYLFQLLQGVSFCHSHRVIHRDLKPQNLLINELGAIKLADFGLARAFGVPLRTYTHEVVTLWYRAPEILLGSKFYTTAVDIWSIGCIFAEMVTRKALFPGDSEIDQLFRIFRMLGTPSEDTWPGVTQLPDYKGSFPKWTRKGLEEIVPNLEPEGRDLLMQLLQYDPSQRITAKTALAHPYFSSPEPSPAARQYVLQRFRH

SMILES | inhibition [1] [%] | inhibition [2] [%] | inhibition [3] [%] | inhibition [4] [%] | inhibition [5] [%] | inhibition [6] [%] | inhibition [7] [%] | inhibition [8] [%] | inhibition [9] [%] | inhibition [10] [%] | inhibition [11] [%] | inhibition [12] [%] | inhibition [13] [%] | inhibition [14] [%] | inhibition [15] [%] | inhibition [16] [%] | inhibition [17] [%] | inhibition [18] [%] | inhibition [19] [%] | inhibition [20] [%]
COc1ccc2[nH]c3c4[nH]c5ccc(OC)cc5c4c4c(c3c2c1)C(=O)NC4=O | 53.9 | 3.96 | 11.6 | 3.41 | 4.83 | 2.15 | 5.69 | 4.82 | 4.21 | 2.32 | 3.1 | 4.06 | 5 | 0.17 | 3.22 | 1.85 | 3 | 3.64 | 4.91 | 2.31
CN1CCC(n2cnc(-c3ccc(F)cc3)c2-c2ccnc(Nc3ccccc3)n2)CC1 | 2.8 | 3.05 | 3.21 | 2.5 | 2.86 | 53.5 | 83.6 | 7.05 | 42 | 4.57 | 35.2 | 12.4 | 61.7 | 0.37 | 2.52 | 0.89 | -0.3 | 1.14 | 2.14 | 2.38
Nc1nc(-c2ccc(F)cc2)c(-c2ccc3ncccc3n2)s1 | 6.6 | 4.27 | 6.63 | 2.36 | 2.23 | 3.47 | 15.2 | 4.29 | 10.5 | 3.47 | 8.8 | 4.7 | 16.9 | 3.94 | 8.07 | 3.61 | 0.25 | 6.09 | 10.7 | 3.73
COc1ccc(-c2nn3ncccc3c2-c2ccnc(Nc3ccc4c(c3)OCCO4)n2)cc1 | 1.43 | -0.54 | -0.16 | 1.42 | -0.78 | 0 | 3.14 | 1.16 | 3.57 | 1.93 | 3.08 | 0.17 | 1.38 | 0.5 | 1.38 | 0.22 | 0.43 | -0.84 | -0.22 | -2.12
CS(=O)(=O)CCNCc1ccc(-c2ccc3ncnc(Nc4ccc(OCc5ccccc5)c(C(F)(F)F)c4)c3c2)o1 | 1.05 | 3.83 | 3.88 | 0.53 | 0.75 | 2.27 | 0.82 | 3.86 | 8.13 | 3.82 | 4.2 | 3.19 | 2.56 | 0.28 | 1.7 | 6.22 | 8.37 | 2.59 | 4.6 | 0.51
CCn1cc(-c2ccnc3[nH]ccc23)c(-c2cccc(NC(=O)Nc3ccc(OCc4ccccc4)cc3)c2)n1 | -0.26 | 1.75 | 1.5 | -0.38 | -0.63 | -1.12 | -1.47 | 1 | 1.59 | 0.29 | 1.8 | -0.46 | 0.79 | 0.04 | 0.38 | -0.95 | -1.61 | -0.54 | -2.22 | 0.47
COc1cc2ncn(-c3cc(OCc4ccccc4C(F)(F)F)c(C(=O)N(C)C)s3)c2cc1OC | 0.81 | 1.76 | 1.34 | 0.13 | 0.32 | 0.11 | 0.76 | -0.13 | 0.81 | 0.13 | 0.02 | -1.27 | 0.6 | 0.2 | 1.91 | 1.29 | -0.21 | -0.22 | 0.54 | 1.54
COc1ccc2c(-c3ccnc(Nc4cccc(OC(F)(F)F)c4)n3)cnn2n1 | 31.6 | 3.88 | 7 | 3.39 | 2.18 | 2.85 | 9.17 | 3.59 | 6.06 | 3.21 | 7.44 | 4.96 | 6.47 | 5.27 | 41.2 | 11.1 | 60.1 | 14.8 | 57 | 3.19
